Several values for one entry are separate records, joined by “and”; a condition that tells them apart may be missing. Equal entries are not always repeated. Results filed as inconclusive are left out. Activity calls are given as the source filed them.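 Rule for the calls, unless noted: active = normalized viability below 100% at a tested concentration; inactive = the rest.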
Tests used:
[1] = growth inhibition of DIPG glioma cells, dose response, cell-based, SU-DIPG-XVII, MIPE5.0, CellTiter-Glo, qHTS (AID 1347060; cut-off not given, nearly all actives have AC50 up to about 26 µM;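 for AC50: cells exposed to compound for 48 hours before viability readout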); settings: SU-DIPG-XVII viability, CellTiter-Glo ATP luminescence
[2] = growth inhibition of DIPG glioma cells, dose response, cell-based, SU-DIPG-XIII, MIPE4.0, CellTiter-Glo, qHTS (AID 1347061; cut-off not given, nearly all actives have AC50 up to about 37 µM;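 note: cells exposed to compound for 48 hours before readout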); settings: SU-DIPG-XIII viability, CellTiter-Glo ATP luminescence
[3] = viability loss in pontine glioma line – cell-based, SU-DIPG-XXV, MIPE5.0, CellTiter-Glo, qHTS, dose response (AID 1347065; cut-off not given, nearly all actives have AC50 up to about 26 µM;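 note: cells exposed to compound for 48 hours before ATP readout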); settings: CellTiter-Glo ATP luminescence
[4] = SU-DIPG-VI glioma cell viability, MIPE4.0 library, CellTiter-Glo luminescence, qHTS (AID 1347066; cut-off not given, nearly all actives have AC50 up to about 30 µM;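 note: cells exposed to compound for 48 hours before readout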); settings: CellTiter-Glo ATP luminescence
[5] = growth inhibition of DIPG glioma cells, dose response, cell-based, SU-DIPG-IV, MIPE4.0, CellTiter-Glo, qHTS (AID 1347063; cut-off not given, nearly all actives have AC50 up to about 30 µM;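 note: compound exposure lasted 48 hours before the viability readout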); settings: SU-DIPG-IV viability, CellTiter-Glo ATP luminescence
[6] = JHH-DIPG-1 glioma cell viability, MIPE5.0 library, CellTiter-Glo luminescence, qHTS (AID 1347067; cut-off not given, nearly all actives have AC50 up to about 26 µM;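 note: cells exposed to compound for 48 hours before readout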); settings: JHH-DIPG-1 glioma viability, CellTiter-Glo ATP luminescence
[7] = sensitizers of A549 cells to miR-34 induction, primary screen, imaging, A549 dox-inducible miR-34, nuclei and caspase counts (AID 1347080;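 active = compounds whose cell count with miR-34 switched on is under 0.7 times the count with it off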); settings: A549 miR-34 inducible, Hoechst nuclei count, 48 h
[8] = survival rescue of mitochondrial mutant cells in low glucose, primary screen, MELAS cybrids, Rieske KO mouse fibroblasts, CellTiter-Glo (AID 1508586;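 active = mean z-score across replicates of 1.96 or higher in either the MELAS or the Rieske mutant cell line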;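 note: z relative to plate mean and SD of compound and empty wells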)
[9] = ovarian cancer cell viability with rucaparib, profiling panel, oncology-focused library, rucaparib conditional (AID 1508598); settings: patient-derived ovarian cancer cells, CellTiter-Glo viability, 144 h, stronger effect = lower value
[10] = SU-DIPG-XXV glioma cell viability, MIPE5.0 library, qHTS (AID 1347068; cut-off not given, nearly all actives have IC50 up to about 30 µM;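 for IC50: cells exposed to compound for 48 hours before viability readout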)
[11] = growth inhibition of DIPG glioma cells, dose response, cell-based, SU-DIPG-XIII, MIPE5.0, CellTiter-Glo, qHTS (AID 1347064; cut-off not given, nearly all actives have AC50 up to about 23 µM;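 for AC50: cells exposed to compound for 48 hours before the viability read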); settings: SU-DIPG-XIII viability, CellTiter-Glo ATP luminescence
[12] = modifiers of HSF1 nuclear foci, imaging, Selleck Cancer Library (AID 1347162; in the data active = plate-normalised HSF1 focus index below about 0.46); settings: human cells, at 10 µM; SSMD: measured here: HSF1 foci SSMD mean; cell count: measured here: cell number; plate-normalised HSF1 focus index: stronger effect = lower value
[13] = stronger effect = lower value, cell number ratio, induced over uninduced
[14] = measured here: relative caspase fold change +Dox/-Dox
[15] = measured here: total cells with miR-34 induction, stronger effect = lower value
[16] = measured here: total cells without miR-34 induction
[17] = MELAS cybrid survival, CellTiter-Glo 48 h, stronger effect = higher value
[18] = Rieske KO mouse fibroblast survival, CellTiter-Glo 72 h
[19] = at 0.000305 µM, OCI-C5x cells, with rucaparib 10 µM, 100% = cells with rucaparib alone
[20] = at 0.000305 µM, OCI-C5x cells, without rucaparib
[21] = at 0.000305 µM, OCI-P5x cells, with rucaparib 20 µM, 100% = cells with rucaparib alone
[22] = at 0.000305 µM, OCI-P5x cells, without rucaparib
[23] = at 0.00122 µM, OCI-C5x cells, with rucaparib 10 µM, 100% = cells with rucaparib alone
[24] = at 0.00122 µM, OCI-C5x cells, without rucaparib
[25] = at 0.00122 µM, OCI-P5x cells, with rucaparib 20 µM, 100% = cells with rucaparib alone
[26] = at 0.00122 µM, OCI-P5x cells, without rucaparib
[27] = at 0.00488 µM, OCI-C5x cells, with rucaparib 10 µM, 100% = cells with rucaparib alone
[28] = at 0.00488 µM, OCI-C5x cells, without rucaparib
[29] = at 0.00488 µM, OCI-P5x cells, with rucaparib 20 µM, 100% = cells with rucaparib alone
[30] = at 0.00488 µM, OCI-P5x cells, without rucaparib
[31] = at 0.0195 µM, OCI-C5x cells, with rucaparib 10 µM, 100% = cells with rucaparib alone
[32] = at 0.0195 µM, OCI-C5x cells, without rucaparib
[33] = at 0.0195 µM, OCI-P5x cells, with rucaparib 20 µM, 100% = cells with rucaparib alone
[34] = at 0.0195 µM, OCI-P5x cells, without rucaparib
[35] = at 0.0781 µM, OCI-C5x cells, with rucaparib 10 µM, 100% = cells with rucaparib alone
[36] = at 0.0781 µM, OCI-C5x cells, without rucaparib
[37] = at 0.0781 µM, OCI-P5x cells, with rucaparib 20 µM, 100% = cells with rucaparib alone
[38] = at 0.0781 µM, OCI-P5x cells, without rucaparib
[39] = at 0.313 µM, OCI-C5x cells, with rucaparib 10 µM, 100% = cells with rucaparib alone
[40] = at 0.313 µM, OCI-C5x cells, without rucaparib
[41] = at 0.313 µM, OCI-P5x cells, with rucaparib 20 µM, 100% = cells with rucaparib alone
[42] = at 0.313 µM, OCI-P5x cells, without rucaparib
[43] = at 1.25 µM, OCI-C5x cells, with rucaparib 10 µM, 100% = cells with rucaparib alone
[44] = at 1.25 µM, OCI-C5x cells, without rucaparib
[45] = at 1.25 µM, OCI-P5x cells, with rucaparib 20 µM, 100% = cells with rucaparib alone
[46] = at 1.25 µM, OCI-P5x cells, without rucaparib
[47] = at 5 µM, OCI-C5x cells, with rucaparib 10 µM, 100% = cells with rucaparib alone
[48] = at 5 µM, OCI-C5x cells, without rucaparib
[49] = at 5 µM, OCI-P5x cells, with rucaparib 20 µM, 100% = cells with rucaparib alone
[50] = at 5 µM, OCI-P5x cells, without rucaparib

Cc1cc(C(=O)N2CCN(c3cccc(Cl)c3)CC2)n(-c2ccccc2)n1
active: AC50 [1] 7.42 µM | AC50 [3] 9.34 µM
inactive: outcome [2] | outcome [4]

Cc1ccc(S(=O)(=O)Nc2cc(Cl)ccc2C(=O)Nc2nc(-c3ccccc3)cs2)cc1
active: AC50 [1] 7.42 µM | AC50 [2] 10.5 µM | AC50 [5] 16.6 µM | AC50 [3] 8.33 µM | AC50 [4] 5.26 µM | AC50 [6] 1.05 µM

Nc1cccc2c1C(=O)N(C1CCC(=O)NC1=O)C2=O (centres undefined)
0.842: fold change [7, 14]
9490: cell count [7, 16]
0.628: z-score [8, 18]
inactive: outcome [1] | outcome [2] | outcome [5] | outcome [4] | outcome [6] | fold change [7, 13] 0.865 | z-score [8, 17] 0.05 | viability [9, 19] 110% | viability [9, 20] 124% | viability [9, 21] 110% | viability [9, 22] 127% | viability [9, 23] 109% | viability [9, 24] 124% | viability [9, 25] 107% | viability [9, 26] 125% | viability [9, 27] 112% | viability [9, 28] 121% | viability [9, 29] 102% | viability [9, 30] 118% | viability [9, 31] 115% | viability [9, 32] 125% | viability [9, 33] 105% | viability [9, 34] 114% | viability [9, 35] 117% | viability [9, 36] 112% | viability [9, 37] 104% | viability [9, 38] 118% | viability [9, 39] 110% | viability [9, 40] 116% | viability [9, 42] 107% | viability [9, 43] 118% | viability [9, 44] 117% | viability [9, 47] 105% | viability [9, 48] 110%
8200: cell count [7, 15]
active: AC50 [3] 0.00118 µM | viability [9, 41] 99.9% | viability [9, 45] 88.7% | viability [9, 46] 97.8% | viability [9, 49] 84.6% | viability [9, 50] 97.3%

N#CC(c1ccnc(NCCc2cccnc2)n1)c1nc2ccccc2s1 (centres undefined)
active: AC50 [1] 11.8 µM | AC50 [5] 13.2 µM | AC50 [3] 11.8 µM | AC50 [6] 18.6 µM
inactive: outcome [2] | outcome [10]

Cc1c[nH]c(/C=C2\C(=O)Nc3ccccc32)c1CCC(=O)O
active: AC50 [1] 14.8 µM | AC50 [2] 5.9 µM | AC50 [3] 10.5 µM | AC50 [6] 16.6 µM
inactive: outcome [4]

N#CC1(c2ccc(NC(=O)c3cccnc3NCc3ccncc3)cc2)CCCC1
inactive: outcome [1] | outcome [2] | outcome [11] | outcome [3] | outcome [4] | outcome [6] | outcome [10] | fold change [7, 13] 0.862 | z-score [8, 17] -0.704
1.08: fold change [7, 14]
7700: cell count [7, 16]
6630: cell count [7, 15]
0.694: z-score [8, 18]

CO[C@H]1C[C@@H]2CC[C@@H](C)[C@@](O)(O2)C(=O)C(=O)N2CCCC[C@H]2C(=O)O[C@H]([C@H](C)C[C@@H]2CC[C@@H](OC(=O)C(C)(CO)CO)[C@H](OC)C2)CC(=O)[C@H](C)/C=C(\C)[C@@H](O)[C@@H](OC)C(=O)[C@H](C)C[C@H](C)/C=C/C=C/C=C/1C
inactive: outcome [2] | plate-normalised HSF1 focus index [12] 1.05
0.578: SSMD [12]
6900: cell count [12]
active: AC50 [1] 14.4 µM | AC50 [3] 12.9 µM | AC50 [4] 9.35 µM | AC50 [6] 14.4 µM

C/C=C/C/C=C/CCC(=O)[C@H]1O[C@H]1C(N)=O
2.34 and 1.07: fold change [7, 14]
active: AC50 [1] 20.9 µM | AC50 [11] 20.9 µM | AC50 [6] 23.5 µM
658 and 6130: cell count [7, 16]
532 and 6420: cell count [7, 15]
inactive: outcome [2] | outcome [4] | fold change [7, 13] 0.809 and 1.05

CS(=O)(=O)N1CCN(Cc2cc3nc(-c4cccc5[nH]ncc45)nc(N4CCOCC4)c3s2)CC1
active: AC50 [1] 1.18 µM | AC50 [2] 5.26 µM | AC50 [5] 0.166 µM | AC50 [11] 1.32 µM | AC50 [3] 0.661 µM | IC50 [10] 4.17 µM | z-score [8, 17] 3.74 | viability [9, 21] 98.9% | viability [9, 22] 94.9% | viability [9, 25] 98.2% | viability [9, 26] 92.1% | viability [9, 29] 94.4% | viability [9, 30] 93.2% | viability [9, 33] 96.3% | viability [9, 34] 87.5% | viability [9, 37] 92.7% | viability [9, 38] 88.1% | viability [9, 41] 72.6% | viability [9, 42] 78.2% | viability [9, 45] 82.3% | viability [9, 46] 82.1% | viability [9, 49] 54.2% | viability [9, 50] 70.8%
-1.97: SSMD [12]
6530: cell count [12]
0.859: fold change [7, 14]
inactive: fold change [7, 13] 0.864 | plate-normalised HSF1 focus index [12] 0.899 | viability [9, 19] 111% | viability [9, 20] 127% | viability [9, 23] 121% | viability [9, 24] 119% | viability [9, 27] 109% | viability [9, 28] 120% | viability [9, 31] 111% | viability [9, 32] 118% | viability [9, 35] 114% | viability [9, 36] 108% | viability [9, 39] 105% | viability [9, 40] 107% | viability [9, 43] 125% | viability [9, 44] 123% | viability [9, 47] 114% | viability [9, 48] 120%
1360: cell count [7, 15]
1: z-score [8, 18]
1570: cell count [7, 16]

Cn1c(Nc2ccc(C(F)(F)F)cc2)nc2cc(Oc3ccnc(-c4ncc(C(F)(F)F)[nH]4)c3)ccc21
active: AC50 [1] 5.25 µM | AC50 [2] 16.6 µM | AC50 [5] 0.132 µM | AC50 [3] 0.372 µM | AC50 [4] 3.32 µM | AC50 [6] 2.63 µM
2230: cell count [7, 15]
inactive: fold change [7, 13] 0.96 | z-score [8, 17] 0.723
0.95: fold change [7, 14]
2330: cell count [7, 16]
0.357: z-score [8, 18]
